From PubChem BioAssay (NCATS) come the findings set out here.

Results filed as inconclusive are left out. Where a call stands in place of a potency, no number is given. Calls of active or inactive are those of the source. The call rests on the fitted dose curve; in most records, active means well fitted inhibition curve with a large enough effect; inconclusive means small, poorly fitted or top-dose-only effect; inactive means no such curve, though single readings can be large or run the other way.
Potency means the concentration at half of the fitted maximal effect.

The assay can be described thus: qHTS for Inhibitors of the Aldehyde Dehydrogenase Family (ALDH1A2, ALDH1A3, ALDH2, ALDH3A1) (AID 2061307). Further: nearly all actives have a fitted effect of over 50% in size. On potency: test system not described further here. Conditions: ALDH inhibition qHTS; series mostly up to 50.3 µM.
In the case of `Clc1ccc(-c2noc3ncnc(N4CCCCC4)c23)cc1`, the Potency is 11.3 µM (active). In the case of `OCCNc1nc(Nc2ccccc2O)nc(N2CCCC2)n1`, the Potency entry is “inactive”.

As for `O=C(N/N=C/c1ccc(Br)o1)c1cccc(F)c1`, the Potency is 6.31 µM (active). The value for `O=C(O)c1ccnc(-n2cc(Br)cn2)c1` was “inactive”. Consider `CC(=O)c1c(C)[nH]c2ccc(O)cc12`, for which the Potency entry was “inactive”. On to `CN1CCN(c2ccc3ncc(Nc4ccc(Cl)c(C(F)(F)F)c4)n3n2)CC1`, for which the Potency is 28.2 µM (active).

As to `Cc1cccc(NC(=O)C2CC(=O)N(c3ccc(S(=O)(=O)N(C)C)cc3)C2)n1` (stereo not given), the Potency result is “inactive”. Regarding `O=C(Nc1ncc(CN2CCCCC2)s1)c1ccc(-c2cccc([N+](=O)[O-])c2)o1`, the Potency was 11.3 µM (active).

Regarding `O=C(N/N=C/c1ccc(Sc2nc3ccccc3s2)o1)c1cccc(F)c1`, the Potency is 0.896 µM (active). Consider `Cc1ccc(-c2cc(-c3c(Cc4ccc(S(N)(=O)=O)c(F)c4)c(CC4CC4)nn3-c3nc(C(=O)O)cs3)ccc2F)s1`, for which the Potency is 17.9 µM (active). `CC(C)(C)c1ccccc1-n1c(CN2CCN(C(=O)c3ccco3)CC2)nc2ccccc2c1=O`: the Potency result was “inactive”. As for `CN1c2cc(C(=O)Nc3ccc(N4CCOCC4)cc3)ccc2C(=O)N2CCCCC21` (stereo not given), the Potency entry is “inactive”. `O=C1C(=O)N(Cc2ccccc2)c2ccccc21`: the Potency is 1.79 µM (active). With `NCC(=O)Nc1ccc2c(c1)Oc1cc(NC(=O)CN)ccc1C21OC(=O)c2ccccc21`, the Potency result is “inactive”. On to `O=C(Nc1cccc(Oc2ncccn2)c1)c1cccc(C(F)(F)F)c1`, for which the Potency entry was “inactive”. As for `COc1ccc(C(=O)O/N=C(\N)c2ccccn2)cc1`, the Potency is 0.538 µM (active). Regarding `CN(C)Cn1c(O)c(N=NC(=O)c2cccnc2)c2ccccc21`, the Potency entry was “inactive”. With `CCOC(=O)COc1ccc2c(c1)c(C(=O)c1ccccc1)c(C)n2-c1ccc(OC)cc1`, the Potency result was “inactive”.

As for `COc1cc(O)c(C(CC(=O)N2CC(C)CC(C)C2)c2cccc(OC(C)C)c2)c(OC)c1` (stereo not given), the Potency was 12.7 µM (active).

In the case of `COc1cccc(CNc2ccc(S(=O)(=O)Nc3nc4ccccc4[nH]3)cc2)c1O`, the Potency entry was “inactive”. With `Cc1ccccc1C(=O)c1no[n+]([O-])c1C(=O)c1ccccc1C`, the Potency was 10 µM (active). For `CCN1C(=O)c2ccccc2S(=O)c2ccc(C(=O)NCc3cccc(C(F)(F)F)c3)cc21` (stereo not given), the Potency entry is “inactive”.

Consider `Oc1ccccc1NCC(O)Cn1ccc2ccccc21` (stereo not given), for which the Potency result was “inactive”. Take `COc1ccc(-n2c(C)c(C(=O)O)c3cc(O)ccc32)cc1`: the Potency entry is “inactive”.

On to `CC1(C)c2nc(-c3ccc(F)cc3)c(Nc3ccc(F)cc3)n2CCN1C(=O)CN`, for which the Potency result was “inactive”.

As to `CSCc1cccc(C(=O)Nc2cccnc2)c1`, the Potency result is “inactive”.

As to `Cc1c(P(=S)(c2ccccc2)c2ccccc2)[n+]2ccccc2n1C/C=C/c1ccc(Cl)cc1`, the Potency result is “inactive”. Turning to `Cc1ccc(-c2ccccc2)n1-c1ccccc1C(=O)O`, the Potency was 15.9 µM (active). In the case of `O=C(Nc1ccc2oc(-c3cccnc3)nc2c1)c1ccc(-c2ccccc2)o1`, the Potency entry was “inactive”. The value for `O=C(Nc1ccccc1C(=O)Nc1cccc(C(F)(F)F)c1)c1cccc([N+](=O)[O-])c1` was 3.55 µM (active). For the compound `CCN1CCN(C(=S)c2ccc([N+](=O)[O-])cc2)CC1`, the Potency result is “inactive”.

Turning to `Cc1c(Cl)cccc1-n1c(CCC(=O)O)ccc1-c1cccs1`, the Potency was 6.34 µM (active). On to `Cc1ccc2c(CC(=O)Nc3c(C(=O)c4ccc(F)cc4)oc4ccccc34)coc2c1C`, for which the Potency entry is “inactive”. The value for `COc1ccc(OC)c(NC(=O)c2cc(C3CC3)nc3c2c(C)nn3-c2ccc(C)cc2)c1` was “inactive”; that for `Nc1c(Cc2ccc(S(N)(=O)=O)cc2)c(-c2ccccc2)nn1-c1nc(C(=O)O)co1` was “inactive”; that for `NS(=O)(=O)c1ccc(Cc2cn(-c3nc(C(=O)O)cs3)c3cc(C(=O)N4CCOCC4)ccc23)cc1` was “inactive”. Take `COc1cccc(NC(=O)c2cc3ccccc3[nH]c2=O)c1`: the Potency entry was “inactive”. The value for `Cc1cn(-c2cc(NC(=O)c3ccc(C)c(N)c3)cc(C(F)(F)F)c2)cn1` was “inactive”; that for `Fc1ccc(CN2CCC(N(CCc3ccccc3)Cc3ccccc3)CC2)cc1` was “inactive”. On to `Cc1cc(Cl)ccc1-n1c(CCC(=O)O)ccc1-c1cccs1`, for which the Potency was 12.7 µM (active).
